# A selection: hits, their analogues and other compounds. The true share with any hit is near 3.4%.
# MITF inh = blocks human microphthalmia-associated transcription factor. AlphaScreen MITF homodimerization, bead proximity signal. inhibition, % at 2.6 µM. O75030. 0.91% of 650,000 active; in the data active = inhibition above about 50%;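 note: 0% = vehicle wells with protein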
# Target sequence (O75030 whole entry, looked up): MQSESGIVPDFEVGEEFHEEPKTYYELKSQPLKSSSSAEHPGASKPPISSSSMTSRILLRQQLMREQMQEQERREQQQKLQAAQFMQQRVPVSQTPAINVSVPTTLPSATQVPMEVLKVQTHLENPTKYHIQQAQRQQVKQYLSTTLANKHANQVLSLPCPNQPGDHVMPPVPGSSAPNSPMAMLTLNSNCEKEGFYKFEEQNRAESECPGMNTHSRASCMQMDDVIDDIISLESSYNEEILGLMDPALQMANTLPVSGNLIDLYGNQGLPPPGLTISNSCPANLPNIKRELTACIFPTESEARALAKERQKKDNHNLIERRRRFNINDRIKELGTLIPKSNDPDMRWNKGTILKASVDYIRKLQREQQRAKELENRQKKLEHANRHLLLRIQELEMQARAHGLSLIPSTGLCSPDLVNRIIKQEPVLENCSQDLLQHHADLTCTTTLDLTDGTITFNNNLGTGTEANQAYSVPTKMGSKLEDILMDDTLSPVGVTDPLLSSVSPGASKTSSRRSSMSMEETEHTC
# GPR151 activ = human GPR151 activation; Q8TDV0; PathHunter beta-arrestin GPR151 cells, luminescence; activation, % at 11.2 µM; 1% of 650,000 active; in the data active = activation above about 4.9%;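 note: 0% = median of compound wells and 100% = cells with positive control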
# TEAD-YAP inh = TEAD-YAP interaction inhibition. 1.4% of 640,000 active. inhibition, % at 9.12 µM. HEK-TIYL cells, TEAD-Gal4/YAP UAS-luciferase luminescence; in the data active = inhibition above about 32%;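 note: 0% = median of test compound wells and 100% = reference inhibitor wells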
# FBW7 act = activators of human E3 ligase FBW7; normalized activity (activation), % at 26.1 µM; AID 1259310; Q969H0; AlphaScreen FBW7–phospho-cyclin E peptide binding, activator screen; 0.13% of 650,000 active; in the data active = normalized activity above about 1.9%;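 note: purified mutant Fbw7 with reduced substrate affinity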
# MITF confirm = confirmation of human MITF inhibitors | shares compounds with MITF inh | AlphaScreen MITF homodimerization, biotin/His-MITF beads | inhibition, % at 2.6 µM | 16% of 4,700 active;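 active = inhibition above a cutoff derived from the DMSO control wells, cut at about 28% in these data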;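 note: 0% = MITF dimer wells with DMSO only; inhibitors lower the bead chemiluminescence by keeping MITF from dimerizing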
# AS interf DR = AlphaScreen optical interference, dose response counter-screen | 6% of 480 active | AlphaScreen optical interference counterscreen, cell-free | IC50, µM | shares compounds with MITF inh; call rule not given here
# AS interf ctr = AlphaScreen optical interference, counter-screen; shares compounds with MITF inh; inhibition, % at 2.6 µM; 7.6% of 4,700 active; LysRS AlphaScreen counterscreen, signal interference, triplicate;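 active = inhibition above a cutoff derived from the DMSO control wells, cut at about 30% in these data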
# * = called active by the depositor; · = no result shown; ! = repeats disagree.
SMILES,MITF inh,GPR151 activ,TEAD-YAP inh,FBW7 act,MITF confirm,AS interf ctr,others
COc1ccccc1CN1CCN(Cc2cccc(OC)c2OC)CC1,86*,1,-2,0,5,17,
c1ccc2c(CN3CCN(Cc4c[nH]c5ccccc45)CC3)cccc2c1,74*,1,18,0,-7,7,
O=C(N/N=C/c1c[nH]c2ccccc12)c1cccc2ccccc12,4,0,-17,1,·,·,
C=CCNCCOc1ccc(C)cc1[N+](=O)[O-],52*,3,-3,0,-23,-3,
O=C(COC(=O)c1cccs1)Nc1ccc(F)cc1,6,0,-6,0,·,·,
CC(NC(=O)C1CC(Cc2ccc(F)cc2)=NO1)C12CC3CC(CC(O)(C3)C1)C2 (stereo not given),3,0,5,0,·,·,
CCOc1ccc(CN2CCN(Cc3cc(OC)c(OC)cc3OC)CC2)cc1,74*,0,0,0,2,8,
CC(=O)CC1=C(C(=O)O)N2C(=O)C(N)C2SC1 (stereo not given),61*,0,11,0,30*,0,AS interf DR=>6.5
CC(C)C(=O)Nc1cc([N+](=O)[O-])ccc1Cl,8,-1,-6,0,·,·,
O=C(NCc1cnn(-c2ccccc2)n1)c1cc(Cc2ccccc2)no1,3,1,-17,0,·,·,
COc1ccc(OC)c(-n2c(CNC(=O)c3cccs3)nnc2SCC(=O)Nc2cccc(C)c2)c1,62*,0,11,0,-10,-7,
O=C(/C=C/c1ccco1)N1CCN(Cc2nc3ccccc3n2Cc2ccccc2)CC1,60*,0,-22,-1,12,29,
O=C(Nc1nc2ccccc2s1)c1ccc(N2C(=O)CCC2=O)cc1,-2,0,-50,0,·,·,
CN1CCN(CC(=O)Nc2c3c(nc4ccccc24)CCCC3)CC1,60*,1,2,0,4,13,
CCc1ccc(OCC(=O)Nc2cc(C)ccn2)cc1,51*,1,5,0,-13,-8,
COc1cccc(Nc2nc(-c3ccccc3Cl)nc3ccccc23)c1,52*,0,28,0,3,9,
O=C(c1ccc(-n2c(SCc3ccccc3F)nc3ccccc3c2=O)cc1)N1CCOCC1,1,0,1,0,·,·,
COc1ccc(C(=O)N/N=C/C(C)C)cc1,2,0,-27,0,·,·,
CCCCCCNc1ccc([N+](=O)[O-])cc1[N+](=O)[O-],13,-1,4,0,·,·,
CCCOc1ccccc1/C=N/NC(=O)c1ccc(O)cc1,9,0,-11,0,·,·,
Fc1ccc(CN2CCN(C3CC4CCC3C4)CC2)cc1 (stereo not given),79*,0,-10,0,2,0,
COC(=O)c1ccc2c(c1)C(=O)/C(=C/c1cccc(OC)c1)O2,1,0,-3,0,·,·,
Cc1cc(C)c(C2C(C#N)=C(N)Oc3n[nH]c(C)c32)cc1CSc1ccc(Br)cc1 (stereo not given),99*,1,-10,-1,-9,-9,
CCOc1ccc2c(c1)C(=C1SC(C(=O)OC)=C(C(=O)OC)S1)C(=S)C(C)(C)N2S(=O)(=O)c1ccc(C)cc1,-11,0,-3,0,·,·,
CC(=O)N(C)c1ccc(OCC(O)CN2CCN(c3ccccn3)CC2)cc1 (stereo not given),65*,-1,-1,0,6,13,
SMILES,MITF inh,GPR151 activ,TEAD-YAP inh,FBW7 act,MITF confirm,AS interf ctr,others
COCCNCCOCCOc1cc(C)cc(C(C)C)c1,53*,-1,1,0,5,6,
O=C(NCc1ccc2c(c1)OCO2)c1coc(=O)c2ccccc12,-14,1,-13,0,·,·,
O=C(/C=C/c1ccco1)NC(=S)Nc1cccc(C(=O)O)c1,69*,-1,-27,-1,62*,10,AS interf DR=>6.5
CCn1c2ccccc2c2cc(CN3CCN(C(=O)c4cccnc4)CC3)ccc21,58*,0,-4,0,3,3,
CCOC(=O)CC(=O)CSc1nn2c(=O)c(C)nnc2s1,53*,1,0,0,18,37*,
Cc1cc(/C=C2/C(=O)NC(=O)N(Cc3ccco3)C2=O)c(C)n1-c1ccc(F)cc1,21,0,4,0,·,·,
COc1cccc(CN2CCC(C(=O)N3CCN(c4ccccc4F)CC3)CC2)c1OC,52*,-1,1,0,8,11,
COc1cc(Nc2nccn3c(-c4cccc5ccccc45)cnc23)cc(OC)c1OC,-19,3,16,-1,·,·,
Cc1ccc(Cn2ccn(-c3cccc(Cl)c3)c(=O)c2=O)cc1,12,-2,6,1,·,·,
CCCC(=O)Nc1ccc2c(c1)C(=O)N(C1CCCCC1)C2=O,58*,-1,11,0,-5,-8,
CC1=C(C#N)C(c2cc3c(cc2[N+](=O)[O-])OCO3)C2=C(CCCC2=O)N1 (stereo not given),60*,-1,11,0,80*,-27,AS interf DR=>6.5
CCCC(C)NC(=O)Cc1ccc(Br)cc1 (stereo not given),51*,1,-15,0,3,9,
CC(O)CCNC(=O)/C(=C/c1ccco1)NC(=O)c1ccccc1 (stereo not given),12,-1,14,1,·,·,
COCc1cc(CN2CCN3C(=O)[C@H](Cc4ccc(O)cc4)NC(=O)[C@H]3C2)ccc1OC,16,0,3,1,·,·,
Cc1ccc(C(C)C)cc1OCCOCCN1CCCC1,54*,-2,4,0,-5,-14,
COc1ccc(O)c(C=Nc2ccc(Cl)cc2)c1,51*,4,-6,0,-4,-3,
COc1ccccc1Oc1ccc(C(N)=O)cc1[N+](=O)[O-],-6,1,-4,0,·,·,
Cc1ccc(Cn2c(CO)cnc2SCc2ccccc2F)cc1,0,1,-13,0,·,·,
COc1ccc(CN2CCC(N3CC(C)OC(C)C3)CC2)c(OC)c1 (stereo not given),95*,0,10,0,-17,-4,
Cc1cc(C(=O)N(Cc2ccccn2)c2nc3ccc(F)cc3s2)n(C)n1,2,-4,-36,0,·,·,
COC(=O)[C@@H]1C[C@@H](NC(=O)CCn2ccc(C)n2)CN1Cc1cccc(Cl)c1,-20,-2,-6,0,·,·,
COc1ccc(CN2CCN(Cc3ccc(SC)cc3)CC2)cc1OCc1ccccc1,55*,0,18,0,3,11,
FC(F)(F)c1ccccc1CN1CCN(C2CCCC2)CC1,64*,3,6,0,-5,-2,
COc1ccc(S(=O)(=O)N2CCN(Cc3ccncc3)CC2)cc1,69*,-1,-3,0,-2,0,
COc1cccc(CN2CCN(C3CCCCC3OC)CC2)c1OC (stereo not given),74*,0,4,0,7,11,
O=C(Nc1ccc2c(c1)CN(C(=O)C1CCOC1)CC2)c1ccc(C(F)(F)F)cc1 (stereo not given),6,1,10,0,·,·,
COc1ccc(S(=O)(=O)N2CCN(Cc3ccccc3C(F)(F)F)CC2)cc1,-5,-1,3,0,·,·,

# Compound activity: PubChem, The Scripps Research Institute Molecular Screening Center
